Screening data deposited in PubChem by National Center for Advancing Translational Sciences (NCATS).
HPGD inh = HPGD (human) dehydrogenase inhibition; Potency, µM, hits mostly inhibitors; 4.3% of 150,000 active; AID 894; purified HPGD, NADH fluorescence kinetic, PGE2 substrate; P15428; active = well fitted inhibition curve with a large enough effect, not every such curve was filed as active; inconclusive = small, poorly fitted or top-dose-only effect, or another doubt; inactive = no such curve, though single readings can be large or run the other way
Target sequence (P15428 whole entry, looked up): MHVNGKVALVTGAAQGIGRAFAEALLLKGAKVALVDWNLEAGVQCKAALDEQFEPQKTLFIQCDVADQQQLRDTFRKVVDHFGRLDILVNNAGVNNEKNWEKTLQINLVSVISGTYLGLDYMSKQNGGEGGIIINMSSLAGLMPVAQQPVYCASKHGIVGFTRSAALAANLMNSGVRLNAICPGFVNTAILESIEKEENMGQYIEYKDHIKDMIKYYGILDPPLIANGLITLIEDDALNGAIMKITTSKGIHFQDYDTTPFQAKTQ
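20 nM HPGD preincubated 15 min at room temperature with compound in 50 mM Tris-HCl pH 8, 0.01% Tween 20. Started with 1 mM NAD+ and 30 uM prostaglandin E2; NADH fluorescence (360/450 nm) read 5 times over 30-s intervals, last minus first.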
HTT cytoprotect = protects HTT-Q103 PC12 cells, measured by ATP; PC12 HTT-Q103 induced, cytoprotection, ATP luminescence, 40 h; Potency, µM (doses to about 56.4 µM), actives largely listed as activators; AID 1471; 0.14% of 230,000 active; note: nearly all actives have a fitted effect of over 45% in size
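Quantitative HTS on tebufenozide-induced (100 nM) PC12 cells expressing HTTQ103 exon 1–GFP; compounds tested as a concentration series; survival measured via cellular ATP.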
IMPase inh = membrane-permeable compound that blocks inositol monophosphatase; P97697; CHO-M1 cells, IP1 accumulation, HTRF TR-FRET ratio; inhibition (IP1 accumulation), % at 46.1 µM; 120,000 tested, under 10 active; AID 901; active = well fitted curve in the direction sought with a large enough effect in the signal ratio, not every such curve was filed as active; inconclusive = small, poorly fitted or top-dose-only effect, or a change in a side signal; inactive = no such curve, though single readings can be large or run the other way; the % refers to the signal ratio;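 note: cells stimulated with carbachol in lithium chloride buffer; higher means more IMPase inhibition seen as more IP1 and lower FRET ratio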
Target sequence (P97697 whole entry, looked up): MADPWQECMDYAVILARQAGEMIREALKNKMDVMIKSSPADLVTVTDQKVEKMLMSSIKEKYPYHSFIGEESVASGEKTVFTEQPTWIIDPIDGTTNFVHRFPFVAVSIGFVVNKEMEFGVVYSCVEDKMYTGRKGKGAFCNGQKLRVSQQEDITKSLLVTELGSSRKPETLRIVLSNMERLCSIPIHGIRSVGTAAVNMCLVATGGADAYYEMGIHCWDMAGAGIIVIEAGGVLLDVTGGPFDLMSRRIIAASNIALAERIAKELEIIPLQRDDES
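In this qHTS, compounds (final up to 46 uM) act on CHO-M1 cells that are then activated through the M1 receptor with carbachol, in pH 7.4 buffer containing 50 mM LiCl, for 30 min. IP1 accumulation is quantified by the IP-One immunoassay.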
IMPase Li cell = membrane-permeable IMPase blocker, potentiated with lithium; 0.35% of 210,000 active; CHO-M1 cells, IP1 TR-FRET (IP-One), carbachol + lithium; AID 1457; Potency, µM (series often up to 59.4 µM), most hits filed as inhibitors;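 note: IP1 builds up when IMPase is blocked and the TR-FRET signal falls; nearly all actives have a fitted effect of over 50% in size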
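Steps: plate 2000 CHO-M1 cells per well and culture 16–30 h; add compound and lithium; incubate 30 min, 37C; add d2-IP1 tracer and Eu cryptate anti-IP1 antibody in lysis buffer; read after 10 min at room temperature.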
ALDH1A1 block = inhibitors of human aldehyde dehydrogenase 1A1. P00352. Purified ALDH1A1, NADH fluorescence, propionaldehyde substrate. Potency, µM (titrated, usually from 75.3 µM), usual class: inhibitors. 7.3% of 220,000 active; active = well fitted inhibition curve with a large enough effect, not every such curve was filed as active; inconclusive = small, poorly fitted or top-dose-only effect, or another doubt; inactive = no such curve, though single readings can be large or run the other way
HttQ103 aggreg = mutant huntingtin aggregation inhibition; Potency, µM (series often up to 46.1 µM), hits mostly inhibitors; AID 1688; 1.1% of 220,000 active; PC12 HttQ103-GFP aggregates, Acumen cytometry, 40 h; note: nearly all actives have a fitted effect of over 60% in size
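Using laser scanning cytometry, GFP-positive aggregates were counted after lysis of PC12 cells induced with 100 nM tebufenozide to express HTT exon 1 Q103–GFP. Compounds were tested in titration.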
Hits are given with their value; n = inactive; u = inconclusive; x = no result given; [ ] = dose if it differs, or a comment. In the library only some 9.4% were active in any assay of this set; here they are far more common. Unless noted, calls come from the whole dose curve; as a rule, active = well fitted curve in the direction sought with a large enough effect; inconclusive = small, poorly fitted or top-dose-only effect, or another doubt; inactive = no such curve, though single readings can be large; an effect the other way counts as inactive or inconclusive.

SMILES	HPGD inh	HTT cytoprotect	IMPase inh	IMPase Li cell	ALDH1A1 block	HttQ103 aggreg
NNC(=O)c1ccc(Cn2cc(Cl)cn2)cc1	n	x	x	n	11µM	n
O=C(NCC(c1ccc(F)cc1)N1CCOCC1)c1ccc(C(=O)c2ccccc2)cc1 (centres undefined)	x	n[10 µM]	x	x	x	n[9.22 µM]
O=P(O)(O)OC1[C@H](O)[C@H](OP(=O)(O)O)C(OP(=O)(O)O)[C@H](OP(=O)(O)O)[C@H]1O (some centres undefined)	n	n[1.9 µM]	x	n	n[2.48 µM]	x
Cc1nc(SCC(=O)Nc2c(C)n(C)n(-c3ccccc3)c2=O)n[nH]1	n	n[10 µM]	n	n	14µM	n
CCS(=O)(=O)n1nc(-c2ccc(Cl)cc2)nc1SC	12.6µM	n	n	n	u	n
c1ccc(-n2nnnc2SCc2cccc(CSc3nnnn3-c3ccccc3)n2)cc1	n	n[10 µM]	x	n	1.6µM	n
CCCCCNCCCCC	n	n	x	n	u	x
CCc1nnc(NC(=O)c2ccncc2)s1	n	n	n	n	n	n
Oc1ccc(C(=S)N2CCN(c3cccc(Cl)c3)CC2)cc1	x	x	x	n	7.94µM	n
CCOc1ccc(C(=O)NC(=S)Nc2cccc(NC(=O)c3ccco3)c2)cc1[N+](=O)[O-]	n	n[10 µM]	n	n	3.2µM	n
COc1ccc(CN2CCN(C(=O)C3CCN(S(=O)(=O)c4cccs4)CC3)CC2)c(OC)c1OC	x	n	x	n	u	n
CCOC(=O)CSc1nnc2n(-c3ccccc3)c(=O)c3c4c(sc3n12)CC(C(C)(C)C)CC4 (centres undefined)	x	x	n	x	x	x
NC(=O)C1CCN(CC(=O)Nc2ccccn2)CC1	n	n	n	n	n	2.24µM
CC(OC(=O)c1ccc([N+](=O)[O-])s1)C(=O)Nc1ncc(Cl)cc1Cl (centres undefined)	n	n[1.9 µM]	n	n	6.31µM	n
Fc1cccc(NC(=S)Nc2cccnc2)c1	x	n	x	n	n	n
CCOc1ccc(-n2c(-c3ccccc3)c[n+]3c2CCC3)cc1	x	n[10 µM]	x	n	n	6.3µM
CC12CN3CC(C)(CN(C1)C3c1ccc3c(c1)OCO3)C2 (centres undefined)	x	n[10 µM]	x	n	n	n[9.22 µM]
O=C(O)CN1CCN(Cc2ccccc2)C1=O	n	n	n	n	n	n
Cc1onc(-c2ccccc2)c1CNC(=O)C1COc2ccccc2O1 (centres undefined)	x	n[10 µM]	x	x	18µM	n[9.22 µM]
COc1ccccc1-n1c(C)c2c(OC)cccc(=O)c2c1C	11.2µM	x	x	n	u	u
C=CCn1c(SCC(=O)NC(=O)NCCC)nnc1C1CCCCC1	n	n	n	n	5.6µM	n
C=CCOC(=O)c1[nH]c2c(c1C)C(=O)CC(c1cc(OC)c(OC)c(OC)c1)C2 (centres undefined)	n	n[10 µM]	n	n	u	n
Cc1c(C(=O)O)c(O)cc2c1C(=O)c1c(O)c([C@@H]3O[C@H](CO)[C@@H](O)[C@H](O)[C@@H]3O)c(O)c(O)c1C2=O	x	n	x	x	x	x
Cc1ccc(/C=N/n2cnc3sc(-c4ccccc4)cc3c2=O)o1	u	n	n	n	31.6µM	n
CCCC(O)(CCN(C)C)c1ccc(OC)cc1 (centres undefined)	n	n	n	n	10µM	n
SMILES	HPGD inh	HTT cytoprotect	IMPase inh	IMPase Li cell	ALDH1A1 block	HttQ103 aggreg
C[C@@H](N)/C(N)=N/O	n	n[10 µM]	x	n	n[13.5 µM]	x
O=C(Nc1nc2ccccc2s1)c1ccc(OCC2CCCO2)cc1 (centres undefined)	x	n[10 µM]	n	x	u	32µM
CCCC[C@H](O)c1ccccc1	x	n	x	x	x	n
CCCC[C@@H]1C[C@H]1C(NC(=O)c1ccccc1)c1ccc(-c2ccccc2)cc1 (some centres undefined)	n	n	x	n	n	x
Cc1ccc(S(=O)(=O)n2nc(-c3ccco3)nc2SCc2ccccc2)cc1	25.1µM	n[10 µM]	n	n	22.4µM	n
CCOC(=O)/C=C(\C)N1N=C(c2ccccc2)CC1c1ccccc1 (centres undefined)	x	n	x	n	1µM	n
O=C(CCOc1ccccc1)OCC(=O)c1cc2ccccc2o1	32µM	n[10 µM]	n	n	n	n
O=C(CCNC(=O)c1ccccc1Cl)Nc1cccc(C(F)(F)F)c1	n	n[10 µM]	x	n	n	n
Nc1nc(SCC(=O)Nc2ccccc2)[nH]c(=O)c1-c1ccccc1	n	n[10 µM]	n	n	n	n
